Screens from PubChem.
VHR inh abs: inhibitors of human VHR1 phosphatase (DUSP3). P51452. recombinant VHR phosphatase, pNPP absorbance. inhibition, % at 13.3 µM. 0.52% of 290,000 active. AID 1654; in the data active means inhibition above about 50%
Target sequence (P51452 whole entry, looked up): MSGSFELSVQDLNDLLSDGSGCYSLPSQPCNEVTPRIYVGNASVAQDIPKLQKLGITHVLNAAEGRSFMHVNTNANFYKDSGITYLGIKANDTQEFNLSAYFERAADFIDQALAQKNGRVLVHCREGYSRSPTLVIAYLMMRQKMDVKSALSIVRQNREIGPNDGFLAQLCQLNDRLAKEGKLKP
BoNT-F LC inh: BoNT F light chain protease inhibition. Multiplex microsphere protease cleavage assay, flow cytometry. 0.22% of 360,000 active. inhibition, % at 10 µM. AID 588497; in the data active means inhibition above about 35%, passing the limit was not always enough; inconclusive means no clear call, values can overlap the other calls; further: plate controls were buffer without enzyme for full effect and enzyme alone for no effect
MazF activator: activators of E. coli MazEF toxin-antitoxin RNase | P0AE70 | FAM/BHQ RNA-DNA oligo cleavage fluorescence, 5 h | activation, % at 20 µM | 0.32% of 350,000 active; in the data active means activation above about 50%
Target sequence (P0AE70 whole entry, looked up): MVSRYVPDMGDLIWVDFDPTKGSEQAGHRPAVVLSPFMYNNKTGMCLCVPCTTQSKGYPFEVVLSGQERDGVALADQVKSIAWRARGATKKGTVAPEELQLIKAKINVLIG
Autofluor counter: counter-screen for toxin protease inhibitors: compound fluorescence; compound autofluorescence counterscreen, microsphere flow cytometry; stronger effect = higher value; fluorescence intensity (no concentration beside the values); 3.1% of 360,000 active; in the data active means fluorescence intensity above about 16000; inconclusive means no clear call, values can overlap the other calls
Anthrax LF prot: blocks Bacillus anthracis lethal factor protease | multiplex microsphere protease cleavage assay, LF | inhibition, % at 10 µM | P15917 | 0.12% of 360,000 active; further: plate controls were buffer without enzyme for full effect and enzyme alone for no effect
BoNT-A LC inh2: BoNT A light chain protease inhibition; inhibition, % at 10 µM; multiplex microsphere protease substrate cleavage, flow cytometry; 0.17% of 360,000 active; further: plate controls were buffer without enzyme for full effect and enzyme alone for no effect
An asterisk follows results filed as active; ! = not active in a repeat. A selection: hits, their analogues and other compounds. The true share with any hit is near 4%. Unless noted, no stated cut-off is given here; in the data, active means inhibition above about 30%; inconclusive means no clear call, values can overlap the other calls; inactive means below that.

How did O=C(Cn1c(=O)oc2ccccc21)N1CCN(c2ccc(N3CCOCC3)nn2)CC1 do in these assays?
VHR inh abs: 54*; BoNT-F LC inh: -5; MazF activator: 12; Autofluor counter: 5623; Anthrax LF prot: -8; BoNT-A LC inh2: 0

Results for O=C(/C=C/c1ccc([N+](=O)[O-])cc1)Oc1ccc(/C=N/NC(=O)c2ccncc2)cc1 ?
VHR inh abs: 1; BoNT-F LC inh: 6; MazF activator: 0; Autofluor counter: 5673; Anthrax LF prot: -1; BoNT-A LC inh2: 1

What do the screens show for `CCOc1ccc(N2CC(=O)N(c3ccc(OCC)cc3)CC2=O)cc1`?
VHR inh abs: 5; BoNT-F LC inh: 2; MazF activator: 6; Autofluor counter: 22131*; Anthrax LF prot: -1; BoNT-A LC inh2: 1

Results for Cc1cccc(Nc2nc(N3CCCC3)nc(N3CCCC3)n2)c1 ?
VHR inh abs: -27; BoNT-F LC inh: 0; MazF activator: 3; Autofluor counter: 22488*; Anthrax LF prot: -2; BoNT-A LC inh2: 1

What do the screens show for `O=C(Nc1cccc(-c2nc3ncccc3o2)c1)c1cc2ccccc2o1`?
VHR inh abs: 4; BoNT-F LC inh: -16; MazF activator: -2; Autofluor counter: 4703; Anthrax LF prot: 0; BoNT-A LC inh2: -1

What do the screens show for `COC(=O)CN1C(=O)Nc2ccc(C)cc2C1c1ccccc1` (stereo not given)?
VHR inh abs: 15; BoNT-F LC inh: 0; MazF activator: 12; Autofluor counter: 4167; Anthrax LF prot: -7; BoNT-A LC inh2: 0

Results for CCCCCNC(=O)CCCCn1c(=O)[nH]c2cc(OCC)c(OCC)cc2c1=O ?
VHR inh abs: 51*; BoNT-F LC inh: -8; MazF activator: -1; Autofluor counter: 4282; Anthrax LF prot: 1; BoNT-A LC inh2: -1

What do the screens show for `CCCNC(=O)c1cc(Cl)c(NC(=O)C2=C(C)OCCS2)cc1OC`?
VHR inh abs: 57*; BoNT-F LC inh: -19; MazF activator: 4; Autofluor counter: 3117; Anthrax LF prot: 0; BoNT-A LC inh2: -2

What do the screens show for `CCCNC(=O)COC(=O)c1cccnc1Nc1ccccc1F`?
VHR inh abs: 10; BoNT-F LC inh: -8; MazF activator: 1; Autofluor counter: 1973; Anthrax LF prot: 1; BoNT-A LC inh2: 0

How did O=c1[nH]cnc2c1C(c1ccccc1[N+](=O)[O-])c1c(nc[nH]c1=O)O2 do in these assays?
VHR inh abs: 19; BoNT-F LC inh: 3; MazF activator: 7; Autofluor counter: 20743*; Anthrax LF prot: -2; BoNT-A LC inh2: 3

What do the screens show for `COC(=O)c1c(C)cc(O)c(C=O)c1O`?
BoNT-F LC inh: -2; MazF activator: 4; Autofluor counter: 5574; Anthrax LF prot: 0; BoNT-A LC inh2: -1

What do the screens show for `Cc1c(C(N)=O)sc2ncn(CC(=O)N3CCC(C)CC3)c(=O)c12`?
VHR inh abs: -25; BoNT-F LC inh: 1; MazF activator: -5; Autofluor counter: 22473*; Anthrax LF prot: -6; BoNT-A LC inh2: 1

Results for Cc1cccc(C)c1NC(=O)CSc1nnc(Cn2nnc(-c3ccccc3)n2)n1-c1ccccc1 ?
VHR inh abs: 18; BoNT-F LC inh: 0; MazF activator: -4; Autofluor counter: 19692*; Anthrax LF prot: 1; BoNT-A LC inh2: inconclusive

Results for CN1CCN(CCNC(=O)Nc2ccc(Cl)cc2)CC1 ?
VHR inh abs: 10; BoNT-F LC inh: inconclusive; MazF activator: -2; Autofluor counter: 3685; Anthrax LF prot: -7; BoNT-A LC inh2: 1

Results for Cc1ccc(F)c(CNC(=O)C2CCC(=O)N(CCN3CCOCC3)C2)c1F (stereo not given) ?
VHR inh abs: 14; BoNT-F LC inh: 10; MazF activator: 5; Autofluor counter: 4110; Anthrax LF prot: 4; BoNT-A LC inh2: 2

What do the screens show for `O=C(c1ccc(Cn2cc(Br)cn2)o1)N1N=C(C(F)F)CC1(O)C(F)F` (stereo not given)?
VHR inh abs: 15; BoNT-F LC inh: -2; MazF activator: -2; Autofluor counter: 11273; Anthrax LF prot: -4; BoNT-A LC inh2: 0

Results for Cc1ccc(S(=O)(=O)NCCC(=O)OCC(=O)N2CCCC2=O)cc1C ?
BoNT-F LC inh: 10; MazF activator: -1; Autofluor counter: 4871; Anthrax LF prot: -1; BoNT-A LC inh2: 3

How did COc1ccc(C(=O)c2oc3ccccc3c2N)cc1 do in these assays?
VHR inh abs: -2; BoNT-F LC inh: -8; MazF activator: 5; Autofluor counter: 20810*; Anthrax LF prot: -2; BoNT-A LC inh2: -4

What do the screens show for `COc1ccc(OC)c(C(=O)COC(=O)c2ccccc2O)c1`?
VHR inh abs: 14; BoNT-F LC inh: 2; MazF activator: -7; Autofluor counter: 22401*; Anthrax LF prot: 0; BoNT-A LC inh2: 2

How did O=C(NO)c1cc(OCC(F)(F)F)ccc1OCC(F)(F)F do in these assays?
VHR inh abs: 23; BoNT-F LC inh: 13; MazF activator: 3; Autofluor counter: inconclusive; Anthrax LF prot: inconclusive; BoNT-A LC inh2: 0

How did Cc1nc(NC(=O)/C=C/c2ccccc2)sc1C(=O)Nc1ccccc1Cl do in these assays?
VHR inh abs: 22; BoNT-F LC inh: -27; MazF activator: -35; Autofluor counter: inconclusive; Anthrax LF prot: 0; BoNT-A LC inh2: -14

What do the screens show for `O=C(CCCSc1nc2ccccc2[nH]1)N1CCN(c2ccccc2)CC1`?
VHR inh abs: 3; BoNT-F LC inh: 6; MazF activator: 3; Autofluor counter: 20365*; Anthrax LF prot: 0; BoNT-A LC inh2: 5

How did O=C(NC12CC3CC(CC(C3)C1)C2)c1cncc(O)c1 do in these assays?
VHR inh abs: -2; BoNT-F LC inh: -1; MazF activator: -2; Autofluor counter: 20010*; Anthrax LF prot: 0; BoNT-A LC inh2: 1

What do the screens show for `O=C(c1cc(C2CC2)nc2ccccc12)N1N=C(C(F)F)CC1(O)C(F)F` (stereo not given)?
VHR inh abs: 4; BoNT-F LC inh: 2; MazF activator: -6; Autofluor counter: 18689*; Anthrax LF prot: -10; BoNT-A LC inh2: 3

Results for CCOC(=O)C1=C(C)NC(C)=C(C(=O)OCC)C1 ?
VHR inh abs: -3; BoNT-F LC inh: inconclusive; MazF activator: -3; Autofluor counter: 18757*!; Anthrax LF prot: -4; BoNT-A LC inh2: inconclusive

Results for O=C(NCCN1CCN(c2ccccc2)CC1)c1cccc(Br)c1 ?
VHR inh abs: 8; BoNT-F LC inh: 0; MazF activator: 0; Autofluor counter: 23925*; Anthrax LF prot: -1; BoNT-A LC inh2: 0

Results for CCCC(=O)Nc1ccc(NC(=O)c2ccco2)c(OC)c1 ?
VHR inh abs: 5; BoNT-F LC inh: 2; MazF activator: -1; Autofluor counter: 11080; Anthrax LF prot: 1; BoNT-A LC inh2: -1

Results for CC(C)(C)OC(=O)N1CC=C2C(C#N)=C(N)C(C#N)(C#N)[C@H](c3cccnc3)[C@H]2C1 ?
VHR inh abs: 8; BoNT-F LC inh: 6; MazF activator: 125*; Autofluor counter: 10291; Anthrax LF prot: 0; BoNT-A LC inh2: 1

Results for COC(=O)COc1nsnc1N1CCOCC1 ?
VHR inh abs: 4; BoNT-F LC inh: -9; MazF activator: -4; Autofluor counter: 24961*; Anthrax LF prot: -13; BoNT-A LC inh2: -6
